An excerpt weighted towards active compounds, which were near 1.5% of everything screened.
Sa ugtP lethal – kills S. aureus RN4220 lacking UgtP; S. aureus RN4220 ugtP deletion, OD600 growth, 16 h; growth inhibition, % (no concentration beside the values); hit rate 0.54% among 330,000; AID 1259309; in the data active means growth inhibition above about 68%;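 further: plate controls were untreated wells for no effect and antibiotic for full effect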
Sa RN4220 lethal – S. aureus RN4220 growth inhibition | OD600, 16 h | inhibition, % (no concentration beside the values) | hit rate 0.33% among 330,000 | AID 1259311; in the data active means inhibition above about 85%;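 further: plate controls were untreated cells for no effect and reference antibiotic for full effect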
SSB-PriA inh – inhibitors of Klebsiella pneumoniae PriA binding to SSB C-terminal tail | inhibition, % at 33 µM | AID 1272365 | hit rate 0.6% among 430,000 | AlphaScreen SSBct-PriA binding, biotinylated peptide; in the data active means inhibition mostly above about 37%, no sharp cut-off; inactive means mostly below about 20%;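 further: plate controls were negative control peptide for no effect and reference peptide for full effect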
DUSP3 inh – blocks human VHR1 dual specificity phosphatase; recombinant VHR phosphatase, pNPP absorbance; hit rate 0.52% among 290,000; P51452; inhibition, % at 13.3 µM; in the data active means inhibition above about 50%
Target sequence (P51452 whole entry, looked up): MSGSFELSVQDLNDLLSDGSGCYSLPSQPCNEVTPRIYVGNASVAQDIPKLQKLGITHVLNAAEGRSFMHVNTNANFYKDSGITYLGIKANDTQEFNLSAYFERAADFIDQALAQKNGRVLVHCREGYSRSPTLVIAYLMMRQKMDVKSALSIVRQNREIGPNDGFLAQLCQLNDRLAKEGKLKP
CCHFV vOTU inh – blocks the CCHF virus ovarian tumor domain protease; CCHFV vOTU protease, Pep-AMC fluorescence; inhibition, % at 11.5 µM; hit rate 0.55% among 370,000; in the data active means inhibition above about 30%; further: 0% = vehicle wells with enzyme and 100% = no enzyme wells
The depositor's hits bear a star; / = no result given; ! = a repeat was not active.

SMILES	Sa ugtP lethal	Sa RN4220 lethal	SSB-PriA inh	DUSP3 inh	CCHFV vOTU inh
Cc1ccc(SCC(=O)OCC(=O)NC(C)c2ccc(Br)cc2)cc1 (centres undefined)	1	1	-23	57*	15
COc1cc(OC)c(NC(=S)Nc2cc(Cl)cc(Cl)c2)cc1Cl	93*	99*	-3	-11	0
c1ccc(Cn2nnc3c(N4CCOCC4)ncnc32)cc1	7	0	-2	15	-5
O=c1ccnc(Sc2ncccc2[N+](=O)[O-])[nH]1	4	1	-4	36	6
CC(=O)N(C)C1=C(O)c2ccccc2C(=O)C1=O	13	7	-9	30	10
O=C(Cn1ncc2c([nH]c3ccccc32)c1=O)N1CCN(c2ccccc2F)CC1	-2	2	-10	-12	6
O=[N+]([O-])c1ccccc1S(=O)(=O)NCC(c1cccc2ccccc12)N1CCOCC1 (centres undefined)	/	/	37*	/	/
O=C(Nc1ccccc1F)c1cc(C2CCN(C(=O)c3ccno3)CC2)[nH]n1	/	/	0	/	/
O=C(NCCCn1ccnc1)C(=O)Nc1ccc2c(c1)OCO2	/	/	-8	/	/
COc1ccc(CNC(=O)c2cc(-c3ccncc3)nc3c(C)cc(C)cc23)cc1OC	0	4	-10	57*	1
O=C(NCC[C@H](O)c1ccccc1)C(=O)Nc1ccc(OC(F)(F)F)cc1	/	/	-15	/	/
COc1cccc(-n2nnc3c(SCC(=O)Nc4cc(C(F)(F)F)ccc4Cl)ncnc32)c1	/	/	-12	/	/
CCN1CCCc2cc(CCNC(=O)C(=O)NC(C)C)ccc21	/	/	26	/	/
COc1ccc(OC)c2sc(N(Cc3ccccn3)C(=O)C3CCCCC3)nc12	/	/	18	/	/
CC1OC(n2cc(F)c(=O)[nH]c2=O)C(O)C1O (centres undefined)	97*	76	/	/	/
Brc1ccc(-c2ccc(C=NNc3nc4ccccc4[nH]3)o2)cc1	80	86*	8	/	/
O=c1c2ccc(Cl)cc2nc(-c2cccc(C(F)(F)F)c2)n1O	100*	96*	-10	7	11
CCn1cc(C(=O)O)c(=O)c2cc(F)c(N3CCN(C(=O)Nc4ccccc4)CC3)cc21	96*	86	-6	-4	-14
CN1CCN(C(CNC(=O)c2ccccc2Br)c2ccc3c(c2)CCCN3C)CC1 (centres undefined)	/	/	15	/	/
CCCCCCc1ccc(O)c2ncccc12	/	/	60	/	/
S=C(Nc1ccccc1)c1ccccn1	0	-5	72*	0	7
O=C(C1COc2ccccc2O1)N1CCN(c2ccccc2O)CC1 (centres undefined)	5	7	8	/	3
COC(=O)c1ccccc1NC(=O)Cn1ncn2nc(-c3ccc(C)c(C)c3)cc2c1=O	/	/	-15	/	/
COc1ccc(C)c2sc(N(CCCN(C)C)C(=O)c3ccc(S(=O)(=O)N4CCc5ccccc5C4)cc3)nc12	-9	-2	47*!	/	3
O=C(Nc1nnc(Cc2cccs2)o1)c1ccc2ncsc2c1	/	/	71*	/	/
SMILES	Sa ugtP lethal	Sa RN4220 lethal	SSB-PriA inh	DUSP3 inh	CCHFV vOTU inh
CCn1ccc(C(=O)Nc2nc(-c3ccccn3)cs2)n1	/	/	95*	/	/
CCCn1c(=O)c(C(=O)Nc2ncccc2C)c(O)c2ccccc21	12	30	-14	-3	1
CCOc1ccc(N/C(SCc2cccc([N+](=O)[O-])c2)=C(/C#N)C(N)=O)cc1	9	6	9	16	-1
O=C(CN1CC(=O)Oc2ccccc21)OCC(=O)c1ccc([N+](=O)[O-])cc1	/	/	63	/	/
COc1ccccc1N1CCN(C(=O)c2nn(C)c3c2CS(=O)(=O)c2ccccc2-3)CC1	9	2	3	50*	9
Cc1ccc(NC(=O)/C=C/c2cccc(C(F)(F)F)c2)cc1	3	8	-8	5	8
O=C(O)c1ccc(C2CCCCC2)cn1	4	12	116*	-10	1
COc1ccc(F)cc1S(=O)(=O)NCC(C)(O)CCSC (centres undefined)	/	/	14	/	/
O=S1(=O)CCOC2Cc3ccccc3C2N1Cc1ccccc1 (centres undefined)	2	6	/	/	/
Cc1ccc(C(C)C)c(OCc2nn(CC(=O)c3ccc(Cl)cc3)c3[n+]2CCCCC3)c1	99*	100*	14	19	10
CC1CCN(C(=O)c2ccc3c(c2NCCO)C(=O)c2ccccc2C3=O)CC1	-8	8	59	13	24
Clc1ccc(NNc2ccnc3cc(Cl)ccc23)cc1	-14	-9	76*	10	6
COc1ccc(-c2cc(N)n(S(=O)(=O)c3c(F)c(F)c(F)c(F)c3F)n2)cc1OC	95*	98*	2	22	-7
Cc1cc(C)c(S(=O)(=O)c2ccc(C(C)(C)C)cc2)c(Cl)n1	35	0	-6	53*	12
COc1ccccc1OCCN1C(=O)C2(SC(NC(C)=O)=NN2C(C)=O)c2cc(C)ccc21 (centres undefined)	/	/	-11	/	/
CC(=O)N(c1ccc(C)cc1C)[C@@H]1C=CS(=O)(=O)C1	/	/	3	/	/
O=C(Nc1nnc(Cc2cccs2)o1)c1ccccc1	/	/	28	/	/
COc1cc([N+](=O)[O-])c2ncsc2c1	15	8	7	2	7
Cc1ccccc1NC(=O)CCc1csc(NC(=O)NC2CCCCC2)n1	/	/	-18	/	/
O=C(Nc1nc(-c2ccccn2)cs1)c1ccccc1[N+](=O)[O-]	/	/	105*	/	/
COc1cccc(Cn2c(=O)ccc3ccccc32)c1	7	6	2	-11	-8
COc1ccc(C(=O)NC(C)c2nnc(SCC(=O)NC3CCCC3)n2C)cc1 (centres undefined)	6	0	-11	53*	-2
Cc1cc(C)n2ncc(C(N)=NOC(=O)c3ccccc3F)c2n1	/	/	-2	/	/
CN(C)c1nc(NN=Cc2ccccc2O)nc(Nc2ccc(F)cc2)n1	100*	100*	-4	/	/
CCOc1cccc2sc(N(CCCN(C)C)C(=O)c3ccc(S(=O)(=O)N(C)Cc4ccccc4)cc3)nc12	-13	-6	38*!	4	4
SMILES	Sa ugtP lethal	Sa RN4220 lethal	SSB-PriA inh	DUSP3 inh	CCHFV vOTU inh
O=C(C[n+]1cc(-c2ccccc2)n2c1CCCCC2)c1ccc(Cl)cc1	-14	-3	5	4	-7
Oc1cccc(-c2nc3c4c(ncn3n2)-c2ccccc2CC42CCCC2)c1	89*	31	-11	28	23
CCN1/C(=C\C=C\c2sc3ccccc3[n+]2CC)Sc2ccccc21	/	/	56*	/	/
COCCN1CCCc2ccc(N)cc21	/	/	79*	/	/
COc1ccc(Nc2ccc(S(=O)(=O)N3CCCCC3)cc2[N+](=O)[O-])cc1OC	0	5	70*	-7	2
CC(C)=CC(=O)Nc1nnc(-c2cccnc2)s1	3	2	-8	53*	5
CCOc1ccccc1-n1ccn(Cc2ccccc2F)c(=O)c1=O	/	/	-14	/	/

Assay outcomes (PubChem)
